Compound activity deposited in PubChem by National Center for Advancing Translational Sciences (NCATS).
Rab9 promoter act = qHTS Assay for Rab9 Promoter Activators; Huh7 Rab9 promoter-luciferase reporter, luminescence, 24 h; AID 485297, 2010; Potency, µM (highest dose often 9.22 µM), hits mostly activators; 2.8% of 320,000 active; also: nearly all actives have a fitted effect of over 60% in size
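Huh7 reporter line, Rab9 promoter upstream of luciferase. Compound exposure 24 h at 37 °C in reduced-serum medium with 10% FBS. Read-out: luminescence.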
FLuc counter = qHTS profiling assay for firefly luciferase inhibitor/activator using purifed enzyme and Km concentrations of substrates (counterscreen for miR-21 project); Luciferin 4-monooxygenase (Photinus pyralis), P08659; purified FLuc, Km substrates, luminescence inhibition; Potency, µM (highest dose often 57.5 µM), hits mostly inhibitors; 6.9% of 360,000 active; also: nearly all actives have a fitted effect of over 55% in size
Target sequence (P08659 whole entry, looked up): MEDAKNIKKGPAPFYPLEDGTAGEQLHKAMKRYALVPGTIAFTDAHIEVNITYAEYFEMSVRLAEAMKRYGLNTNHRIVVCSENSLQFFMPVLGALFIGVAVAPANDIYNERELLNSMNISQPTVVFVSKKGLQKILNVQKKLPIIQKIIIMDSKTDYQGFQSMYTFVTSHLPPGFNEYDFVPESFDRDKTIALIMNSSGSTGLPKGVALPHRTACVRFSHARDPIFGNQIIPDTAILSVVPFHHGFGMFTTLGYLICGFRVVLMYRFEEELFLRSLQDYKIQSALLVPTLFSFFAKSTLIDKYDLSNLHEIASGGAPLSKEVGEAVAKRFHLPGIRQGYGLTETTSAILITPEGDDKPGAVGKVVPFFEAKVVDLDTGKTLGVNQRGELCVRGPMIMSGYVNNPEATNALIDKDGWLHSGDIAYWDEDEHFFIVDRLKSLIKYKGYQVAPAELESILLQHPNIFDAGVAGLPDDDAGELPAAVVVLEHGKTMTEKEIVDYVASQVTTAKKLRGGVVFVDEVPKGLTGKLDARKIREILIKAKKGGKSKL
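Purified P. pyralis luciferase, 10 nM final, with Km-level 10 uM D-luciferin and 10 uM ATP in 50 mM Tris acetate pH 7.5, 10 mM Mg acetate, 0.01% Tween-20, 0.05% BSA; 6-point qHTS titration about 60 µM downward; luminescence read.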
NPC1 prom act = qHTS Assay for NPC1 Promoter Activators. Huh7 NPC1 promoter luciferase reporter, 24 h. Potency, µM (doses to about 9.22 µM), usual class: activators. 2.4% of 320,000 active; also: nearly all actives have a fitted effect of over 60% in size
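Luciferase expression driven by the NPC1 promoter was measured in stably transfected Huh7 cells after a 24 h compound incubation, using a luciferase reagent and a luminescence read.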
p53 reactivation = qHTS assay for re-activators of p53 using a Luc reporter; H1299 p53-A138V BP100-luciferase reporter, luminescence, 24 h; Potency, µM (doses to about 92.2 µM), usual class: activators; 0.063% of 320,000 active; AID 504706, 2011; also: nearly all actives have a fitted effect of over 45% in size
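p53-null H1299 cells stably carrying temperature-sensitive p53-A138V and a BP100-luciferase reporter were pinned with compounds (4-point, 1:5 series) and held 24 hrs at 37 deg C. Luminescence was read 10 min after detection reagent.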
SMN2 splice up = qHTS Assay for Enhancers of SMN2 Splice Variant Expression | Potency, µM (series often up to 46.1 µM), actives largely listed as activators | 2.8% of 210,000 active | HEK293 SMN2-luciferase splicing reporter, luminescence, 30-36 h; also: nearly all actives have a fitted effect of over 55% in size
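qHTS luciferase splicing reporter: luminescence rises when SMN2 exon 7 is included in transfected HEK293 cells. Compound exposure lasted 30-36 h at 37C, with 4.5 mM final sodium butyrate as control, followed by a ONE-Glo read.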
ELG1 genotoxic = qHTS screen for small molecules that induce genotoxicity in human embryonic kidney (HEK293T) cells expressing luciferase-tagged ELG1; HEK293T ELG1-luciferase reporter, luminescence, 16 h; Potency, µM (top dose mostly 46 µM), most hits filed as activators; 1.3% of 330,000 active; AID 504466, 2011; also: nearly all actives have a fitted effect of over 60% in size
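Genotoxic stress is detected as increased luminescence from luciferase-tagged ELG1 in HEK293T cells, measured with ONE-Glo after a 16 hr treatment at 37 °C.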
Hits are given with their value; – = inactive; ? = inconclusive; · = no result given; [ ] = remark or other dose. An excerpt weighted towards active compounds, which were near 7.3% of everything screened. Calls follow the shape of the dose curve; as a rule, active = well fitted curve in the direction sought with a large enough effect; inconclusive = small, poorly fitted or top-dose-only effect, or another doubt; inactive = no such curve, though single readings can be large; an effect the other way counts as inactive or inconclusive.

SMILES | Rab9 promoter act | FLuc counter | NPC1 prom act | p53 reactivation | SMN2 splice up | ELG1 genotoxic
COC(=O)c1cc2occc2n1Cc1ccc(F)cc1Cl | · | – | · | · | – | ·
CCCNC(=O)Cn1nc(C)c2c(C)n(-c3ccccc3)nc2c1=O | · | – | · | · | · | ·
CN(C)c1ccc(C=Nc2ccccc2)cc1 | – | 0.43µM | – | – | – | –
Cc1cccc(C(=O)Nc2ccc(C)c(OC(=O)c3cccc(C)c3)c2)c1 | – | – | – | ? | – | ?
CCc1cccc(NC(=O)C(CC(C)C)NS(=O)(=O)c2ccc3c(c2)oc(=O)n3C)c1 (stereo not drawn) | · | – | · | · | – | ·
COC(=O)C1=C(C)NC(=O)/C1=C\c1cc(C)n(-c2ccccc2F)c1C | – | 12µM | – | – | 25.1µM | –
CCCCC(=O)Nc1ccc(C(=O)Nc2nc(CC(=O)OCC)cs2)cc1 | – | 19µM | – | – | – | –
COc1cc(C(=O)Nc2ccc(C(C)=O)cc2)c(Br)c(OC)c1OC | ? | 17µM | – | – | ? | –
COc1cccc(CNc2ccc3c(c2)nc(C)n3C)c1OC | ? | 24µM | ? | · | · | ?
CCOCC(=O)Nc1nc2ccccc2s1 | ? | 23.9µM | 3.16µM | ? | 14.1µM | ?
O=C(COc1ccccc1O)Nc1ccccc1Cl | ? | 21.3µM | 3.98µM | – | – | ?
COc1ccc(C(=O)Nc2cc3c4c(c2)C(C)C(=O)N4CCC3)cc1 (stereo not drawn) | – | 12µM | – | – | · | ?
CC(=O)c1ccc(OCc2cc(C(=O)NCCn3nc(C)cc3C)no2)cc1 | – | ? | – | – | · | –
c1cncc(CNCc2cccnc2)c1 | · | · | · | · | –[9.22 µM] | ·
COc1ccc(-n2ncc3c(NC(C)C)ncnc32)cc1 | 0.32µM | 1.3µM | 0.28µM | – | 2.8µM | ?
Cc1c(C(=O)Nc2ccc3c(c2)OCCO3)oc2ccc(Br)cc12 | ? | 5.4µM | – | ? | · | ?
COc1ccc(NC(=O)Nc2nnc(C)s2)cc1 | · | 17µM | · | · | – | ·
Cc1ccc(C(=O)COC(=O)c2cnccn2)cc1 | – | 6.7µM | – | – | – | –
CN(C)C(CNC(=O)c1ccc(C2SCCS2)cc1)c1ccccc1 (stereo not drawn) | – | 17µM | – | ? | · | –
O=C(Nc1c(Cl)cccc1Cl)c1cccc2c1C(=O)N(C1CCCCC1)C2 | · | – | · | · | – | ·
COc1ccc(-c2cc3ccccc3c(=O)o2)cc1 | · | · | · | · | 13µM | ·
O=C(Nc1ccc(Br)cn1)c1cccc(-c2cc3ccccc3oc2=O)c1 | 3.98µM | 12µM | 1.78µM | ? | 11.2µM | ?
Cc1ccc(-c2nc(-c3cccnc3)no2)cc1 | · | 1.51µM | · | · | 10µM | ·
CCN(CC)S(=O)(=O)c1ccc2c(c1)N(CC(=O)NCc1ccccc1)C(=O)C1CCCCN21 (stereo not drawn) | · | – | · | · | · | ·
Cc1nn(C)c(C)c1/C=C1/SC(=S)NC1=O | – | ? | – | – | – | –
SMILES | Rab9 promoter act | FLuc counter | NPC1 prom act | p53 reactivation | SMN2 splice up | ELG1 genotoxic
COc1ccc(-n2nc(C(=O)NCC(=O)N3CCCC(C)C3)c3ccccc3c2=O)cc1 (stereo not drawn) | – | 5.4µM | – | ? | · | –
COc1cc(/C=C/c2nc3ccc([N+](=O)[O-])cc3s2)ccc1OCC(=O)O | – | 2.7µM | – | – | · | –
CCC(CC)c1nnc(NC(=O)c2ccc3c(c2)OCO3)s1 | ? | ? | ? | – | · | ?
COc1ccc(Cl)cc1NC(=O)COC(=O)CC(C)(C)CC1=NS(=O)(=O)c2ccccc2N1 | · | – | · | · | · | ·
Cc1ccc(/C=N/NC(=O)c2ccncc2)cc1 | – | ? | – | – | · | –
COc1cccc(C(=O)Nc2c(C(=O)N3CCN(c4ccc(F)cc4)CC3)oc3ccccc23)c1 | · | – | · | · | · | ·
Nc1c(C(=O)Nc2ccc(C(=O)O)cc2)sc2nc3c(cc12)CCCC3 | · | 0.19µM | · | · | ? | ·
COc1ccc(N=Nc2cc(-c3ccccc3)ccc2O)cc1 | – | 24µM | – | · | · | –
O=C(CCN1C(=O)/C(=C/c2ccccc2Cl)SC1=S)N1CCCC1 | – | 27µM | – | – | · | –
CCC1CCc2nc3sc(C(=O)Nc4ccc(F)c(Cl)c4)c(N)c3cc2C1 (stereo not drawn) | · | – | · | · | – | ·
CCC1=C(C[C@H]2NCCc3ccccc32)C[C@@H]2c3cc(OC)c(OC)cc3CCN2C1 | · | · | · | · | –[9.22 µM] | ·
COc1cccc(-c2nc3ccc(C(=O)NC(C)Cc4cccnc4)cc3o2)c1 (stereo not drawn) | 2.8µM | 9.5µM | 2.2µM | · | · | ?
CC(C)c1ccc(S(=O)(=O)c2nnn3c2nc(NC2CCCC2)c2sccc23)cc1 | · | – | · | · | · | ·
O=C(c1ccc([N+](=O)[O-])o1)N1CCc2ccccc21 | – | – | – | · | · | –
CCCc1cc(C(=O)Nc2cccc(Cl)c2)no1 | – | 1.9µM | – | – | – | 14.6µM
CCNC(=O)COc1ccc(-c2ccccc2)cc1 | ? | 19µM | ? | – | ? | ?
